# PubChem BioAssay AID1347426 (Functional Genomics Laboratory (NCATS/FGL), 2020)
# Screen size: about 31,000 sequences; about 1,400 (4.5%) were called active. The entries come from a sample that favours actives as a whole. A number with no mark means an inactive call.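 Rule for the calls: active = median seed-adjusted z-score above 1 or below -1; inactive = the rest.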
# Assay: Novel Modifiers of Survival Motor Neuron (SMN) Protein: Gene Identification via Genome-wide siRNA Screen;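 note: luminescence tracks full-length SMN protein made from the SMN2 reporter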
# Conditions: HEK293T SMN2-luciferase reporter, siRNA knockdown, 72 h; actives lie on both sides
# Procedure, shortened: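 Each of three siRNAs per gene is reverse-transfected (1 pmol) into reporter HEK293T cells whose luciferase output tracks SMN protein level. After 72 h culture, ONE-Glo luminescence is control-normalized, log10-transformed and MAD-standardized; Common Seed Analysis deprioritizes seed-driven hits.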
row,Sequence,median seed-adjusted z-score
1,GGUUUGAUGUAGGCCCAAUTT against MTFMT,-0.0119
2,AGACCUGCGUGGUGCACUATT against FKBP1A,0.113
3,CAUCAAAGAUUGCACUUCATT against TOMM34,-0.503
4,GCAUUUAGGUACCAGCUCATT against SLC39A2,0.0602
5,CCAAGUCCCAUACAACAAATT against C1S,-0.561
6,CAACGAUGCUAGAAGAAUUTT against PCOLCE2,-1.15 (active)
7,GUUGCAAACUUAUCGAGGATT against CCT2,-0.0508
8,CGAUUAGGACUGACAAUAATT against IFT57,-1.1 (active)
9,GCACCUUUGUGACCUAUGATT against KIF9,0
10,GGGAGACCUCGAUCGUGAATT against RASA4,-1.11 (active)
11,CGAGGACAUUGAUAACGAATT against CCNB2,0.0328
12,GCUUUGGAGUCACAGGUCATT against EYA3,-0.0191
13,CGACAAUUCUUCUAGACAATT against TTC3,-1.17 (active)
14,GAUCCAUACUUGGAUGAUATT against PAIP1,-0.0178
15,GUGAUAAAGUGAUAAGAUUTT against CPA6,0.343
16,GCCUUAGUGUGCCUCCCAATT against APLN,0.0181
17,CCACGAACAAUAAUCCCAATT against KCNA3,0.213
18,AGUUAUUGCUACUUCAGAATT against CX3CR1,-0.292
19,GAGUCUACCUAAUUCUGGATT against AURKA,-0.108
20,GGAUAAUACAGUUCGAUUATT against TAF5,-0.192
21,GCUUGCACUUAAUCUCACATT against LAMB2,1.12 (active)
22,UCCCGGGAAUUAAAACUUATT against EPHA6,0.0445
23,ACAAUACCCUCAGACUGAATT against NMUR1,-0.265

row,Sequence,median seed-adjusted z-score
1,GGAAGGAAUUCAACCGGAUTT against ZNF366,0.585
2,CCCUUGAAGGCAAAGAUCATT against OPRK1,-1.08 (active)
3,UUCUCUCCCUAAUAAAAAUTT against AVPR2,-0.262
4,GAUUCAUGCAUUGAUCACATT against UBE2Z,0.0572
5,GCUUUCAGCUGAACGAACUTT against LTF,0.236
6,GCAAUUAACAAUUAUCGAUTT against RNASE3,0.588
7,GAACGUAAGAAAUACAAUUTT against HSPA4L,0.288
8,CAAGGUGUUUUACCUGAAATT against YWHAH,-0.125
9,GGCUCAACAUACAUCAGAATT against ZNF350,0.133
10,GAACCAUACAUACUACAGATT against WDR31,0.796
11,AGAACAACGUGAAGGCACATT against TNPO2,0.0785
12,GGCUAUUAUUGACAUGGUUTT against PDE8B,0.217
13,GGUUCUCUUGCAUUACUUUTT against GLP2R,0.492
14,GCGCUUUGGAGAUCCGAGATT against KLC3,-0.156
15,GGUUAGACAUCAGUCCUUUTT against DHX15,1.36 (active)
16,GGAUCCGAGAGUCACCCAATT against LLGL1,-1.13 (active)
17,GAUCGAUAUCUUUACAAGATT against SLK,0.0479
18,GCAAGACCACGCUCCUUUATT against ARL11,1 (active)
19,GAGUUAUGGUGAACCCACATT against CDKN2B,0.0154
20,GGUAAUGACUCCACAGGGATT against SNRPN,-0.571
21,CAGCUUUACGAGUAUGCAATT against HS6ST3,-0.405
22,AAUGCAUUGUGAACCCAUUTT against GNGT2,-0.289
23,GGUCUAGCCUUGAUCAGAATT against SHROOM3,0.779

row,Sequence,median seed-adjusted z-score
1,CGAGUGAAGUGGGAUGAGATT against STARD5,-0.0333
2,CACUUGGAGUGGUGAAUCATT against NCL,1.33 (active)
3,GUCUACCCAUGGACCCAGATT against HBG1,-0.716
4,GAAAUACAAGGAAUCUGAATT against TMTC4,-1.16 (active)
5,CAAAUACGGUAAUGCUGUATT against COX7B,-1.16 (active)
6,GGAGAAGAAUGAGCAACUUTT against ADAM19,0.0996
7,GCAAGUGAAUAUGCGGAUATT against SNRPE,-2.77 (active)
8,CCCUCAAUCCAGCACAAAATT against LILRA4,0.109
9,GGCUAGUGAUCGACCGUAATT against FADS1,-0.905
10,CCACUUCUCCACACCUUGATT against NR4A1,-0.207
11,GUUCCUACGUGUACAACGATT against DNASE1L1,0.542
12,GUCUGUCAAUGUACCUUCUTT against 3-Mar,0.069
13,GCGAGGGCCUUUUUGAGUATT against CRYAA,-1.03 (active)
14,CUCUGUGAAUGGUGCCGAATT against FAM57A,0.0434
15,AUACAUCAAAGAUUAGUAATT against NTS,0.518
16,GCUCAACACUCAUCAAACATT against ZNF774,-0.0834
17,ACAACUUCGUUUUCGGUCATT against TUBB2C,0
18,CCACACUUUUGGUCUUUAATT against PGDS,0.02
19,ACUUAAUGCCUGCCUAUUATT against CYP21A2,-0.26
20,GUUGAGCCCUUGUAUAUUATT against UBE2C,0
21,GAAGGUGUUUCAUACGAAUTT against SIPA1L1,0.0925
22,GGACUCAGGUCUCAUGUGATT against KRTAP5-7,-0.279
23,CUAUGGACCAGUCAAAUAATT against NDUFB7,-0.379
